About 83,000 compounds went through this panel and 20% of them were active in at least one assay; those are over-represented in the sample as a whole.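 In brief: 96-well plates, 48 h treatment, single concentration, percent growth endpoint.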 Active and inactive are the calls of the source.
Tested on: HCT-15 colon
Assay: NCI-60 one-dose screen, 48 h (100 = growth as untreated, 0 = no growth, -100 = all killed)
Settings: 10 µM unless noted
Experimental: Growth inhibition of the HCT-15 human tumor cell line is measured as a screen for anti-cancer activity. Cells are grown in 96 well plates and exposed to the test compound for 48 hours. Compounds are tested at a single concentration, which is 10^-5 M for most compounds. The reported endpoint is percent growth (GI% or GIPRCNT), where numbers from 0 - 100% represent growth inhibition, and numbers from -100% - 0 represent cell death. For example, a value of 40 represents 60% growth inhibition. A value of 0 means no net growth occurred over the course of the experiment. A value of -40 indicates 40% of cells at the beginning of the experiment died by the end of the experiment. A value of -100 means all cells are dead at the end of the experiment.
NCI-60 Human Tumor Cell Lines Screen was performed using the standard one-dose NCI protocol, which is described in more detail at https://dtp.cancer.gov/discovery_development/nci-60/default.htm.
Compounds with GIPRCNT values below 10 were considered active. Activity score was based on GIPRCNT using the following formula: […]
Score is 0 for GIPRCNT values of 100 or above, 50 for GIPRCNT values of 0, and 100 for GIPRCNT values of -100.

Structure (SMILES)	growth
Cc1ccc(-c2nc3nc(-c4ccccc4)nc(N4CCCN(S(C)(=O)=O)CC4)c3o2)cc1	73.3% (inactive)
Cc1c(CC(=S)N2CCOCC2)nnn1-c1cccc(C(F)(F)F)c1	104% (inactive)
O=C(CCSc1nnc2n(Cc3ccccc3)c(=O)c3c4c(sc3n12)CCCC4)N1CCN(c2ccccc2)CC1	96.9% (inactive)
C=C1C(=O)O[C@H]2[C@H]1CC/C(COC(=O)NCc1ccc(Cn3c(=O)sn(-c4ccc(C#N)cc4)c3=O)cc1)=C\CC[C@@]1(C)O[C@@H]21	87.8% (inactive)
S=c1nc2oc(-c3ccccc3)c(-c3ccccc3)c2c(/N=C\c2ccco2)[nH]1	85.6% (inactive)
Cn1ccc(=O)nc1	24.1% (inactive)
CCCCNC(=O)Oc1ccc(/C(=C(/C)Cc2ccc(OC)cc2)c2ccc(OCCN3CCCCC3)cc2)cc1	32.3% (inactive)
COc1ccc(Oc2nc(Nc3ccc(N4CCOCC4)cc3)ncc2NC(=O)Nc2cc(OC)cc(OC)c2)cc1	82.9% (inactive)
CCN1C(=O)N(CC)C2C1NN=c1s/c(=C\c3ccc(C(F)(F)F)cc3)c(=O)n12 (stereo not given)	9.86% (active)
O=c1c2c3c(sc2n2c(-c4cc(-c5ccccc5)no4)nnc2n1Cc1ccccc1)CCCC3	96.9% (inactive)
O=C(N/N=C\c1cccc([N+](=O)[O-])c1)N/N=C/c1cccc([N+](=O)[O-])c1	109% (inactive)
COc1cccc(/C=C/C(=O)c2cc3c(N)c(C(=O)Nc4cccc5ccccc45)sc3nc2C)c1	-23.1% (active)
CC[C@]12C=CCN3CC[C@@]4(c5ccc(OC)cc5N(C)[C@H]4[C@@](O)(C(=O)OC)[C@@H]1OC(=O)CCC[P+](c1ccccc1)(c1ccccc1)c1ccccc1)[C@@H]32	101% (inactive)
CN(Cc1cc(Br)cc(Br)c1O)Cc1cc(Br)cc(Br)c1O	22.2% (inactive)
COc1cccc(NCc2nnc(Nc3ccc(Cl)cc3)c3ccccc23)c1	-18.1% (active)
CCN1C(=O)N(CC)C2C1NN=c1s/c(=C3\C(=O)N(CCC(C)C)c4ccccc43)c(=O)n12 (stereo not given)	14.6% (inactive)
Cc1ccc2nc(/C(C#N)=C(/CCCO)NC(Cc3ccccc3)C(=O)OCc3ccccc3)[nH]c(=O)c2c1 (stereo not given)	117% (inactive)
O=C(CSc1nc(-c2ccccc2)cc(=O)[nH]1)Nc1nc(-c2ccccc2)cs1	89.7% (inactive)
NNCCc1ccc(NC(=O)CCCc2ccc(C(=O)Nc3ccccc3N)cc2)cc1	96.8% (inactive)
N#C/C(=C\c1cn(Cc2ccccc2)c2ccccc12)C(=O)Nc1ncc(Cc2ccccc2Cl)s1	35.7% (inactive)

Structure (SMILES)	growth
CCCCCCCCCCCCCCCCCC1=NC(C)(C)CN1CC(C)O (stereo not given)	10.3% (inactive)
O=C1/C(=C\c2ccccn2)c2ccccc2N1c1c(Cl)cccc1Cl	12.6% (inactive)
Cc1ccc(N2C(=O)CCC2=O)cc1	96.3% (inactive)
COc1ccc(C2=CC(c3cc(OC)c(OC)c(OC)c3)n3ncnc3N2)cc1 (stereo not given)	14.5% (inactive)
CCN1C(=O)N(CC)C2C1NN=c1s/c(=C\c3cnc(C)n3C)c(=O)n12 (stereo not given)	27.7% (inactive)
CCN1C(=O)N(CC)C2C1NC(=S)N2/N=C/c1ccc(OC)cc1 (stereo not given)	33.2% (inactive)
CN(C)CCCC1(c2ccc(F)cc2)OCc2cc(-c3cc4ccccc4s3)ccc21 (stereo not given)	-49% (active)
Cn1c2c(c3ccc(Cl)c(Cl)c31)C(C#N)C(C)(C)NC2=O (stereo not given)	96.1% (inactive)
COc1ccc(C2=NN(C(C)=O)C(c3cn(-c4ccccc4)nc3-c3ccc(Cl)cc3)C2)cc1 (stereo not given)	17.1% (inactive)
O=C(Cc1ccc(NC(=O)c2cccc(Cl)c2)cc1)NCc1ccccc1	27.1% (inactive)
O=C(O)c1ccc(-c2ccc(/C=N/Nc3nc(Nc4ccccc4)nc(N4CCCCC4)n3)o2)cc1	55.3% (inactive)
COc1ccc2c(c1)c(-c1nc(-c3c[nH]c4ncccc34)cs1)cn2CCO	32% (inactive)
CN(C)S(=O)(=O)Oc1ccc(-c2sc3cc(OS(=O)(=O)N(C)C)ccc3c2C(=O)c2ccc(OCCN3CCCCC3)cc2)cc1	34.2% (inactive)
COc1cnc2c(c1)C(=O)c1c-2n(CCCCl)c(=O)c2ccncc12	75.5% (inactive)
C=C(C)[C@@H]1CCC[C@]2(C(=O)N3CCN(C)CC3)CC[C@]3(C)[C@@H](CC[C@@H]4[C@@]5(C)CC/C(=N\NC(=O)c6ccncc6)C(C)(C)[C@@H]5CC[C@]43C)[C@@H]12	92.1% (inactive)
CC(C)(C)c1cc(Cl)c(O)c(CNCCO)c1	99.7% (inactive)
COc1ccc2c(c1)/C(=N/c1n[nH]c(=S)s1)C(=O)N2	104% (inactive)
COc1ccc(C(=O)Cn2c(C(=O)c3ccc(Cl)cc3)nc3ccccc32)cc1	33.6% (inactive)
CC1(C)CC[C@]23CC[C@]4(C)[C@H](CC[C@@H]5[C@@]6(C)C/C(=C/c7ccncc7)C(=O)C(C)(C)[C@@H]6CC[C@]54C)[C@H]2[C@H]1OC3	73.4% (inactive)
COc1ccc(-c2nn(-c3ccccc3)cc2/C=C/C(=O)NNC(=O)Nc2ccc(C)cc2)cc1	97.1% (inactive)

From PubChem BioAssay (NCI)
